From PubChem BioAssay (NCI)
About 79,000 compounds went through this panel and 15% of them were active in at least one assay; those are over-represented in the sample as a whole. Unmarked numbers belong to inactive results. No stated cut-off is given here; in the data, active means growth inhibition above about 70%; inactive means the rest.

assay: NCI Yeast Anticancer Drug Screen. Data for the sgs1 mgt1 strain (AID 161);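 further: 0% = growth of cultures given vehicle only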; settings: S. cerevisiae sgs1 mgt1 strain, at 50.0 µM, active compounds read high
Summary of the method: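 Growth of a repair-deficient yeast mutant was monitored after compound treatment and expressed as inhibition relative to vehicle-treated cultures.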

Row | Structure (SMILES) | growth inhibition [%]
1 | C[C@]12C=CC(=O)C=C1CC[C@@H]1[C@@H]2C(=O)C[C@]2(C)C(=O)CC[C@@H]12 | 2.05
2 | O=C1C2CCN(CC2)C1(CO)CO | -26.6
3 | O=P(c1ccccc1)(c1ccccc1)c1ccccc1.O=P(c1ccccc1)(c1ccccc1)c1ccccc1.O=P(c1ccccc1)(c1ccccc1)c1ccccc1.O=P(c1ccccc1)(c1ccccc1)c1ccccc1.[Co+2].[O-][Cl+3]([O-])([O-])O | 17.9
4 | COc1cc2c(c(Oc3ccc(C)cc3)c1)CN(C)CC2 | 47.9
5 | CC(C)(C)C1COP(=S)(C(C)(C)C)OC1 (configuration not stated) | -0.55
6 | N#CCCCl | 13.6
7 | NNC(=O)NC(=O)NN | 4.6
8 | Cc1ccccc1N | -1.15
9 | CC(C)(C)C1(C)CN(N=O)C(=O)O1 (configuration not stated) | -9.5
10 | NC(CCCCCP(=O)(O)O)C(=O)O (configuration not stated) | -63.3
11 | O=C(NCCc1ccc([N+](=O)[O-])cc1)c1ccc(S(=O)(=O)F)cc1 | 6.5
12 | CC(NC1=NCCO1)c1ccccc1Cl (configuration not stated) | 5.45
13 | O=C(/C=C/c1ccccc1)Nc1ccc(Cl)cc1C(=O)c1ccccc1 | 7.6
14 | Cc1ccc(NC(=O)C(Cl)(Cl)Cl)cc1Cl | 16.4
15 | CC1=NCCN=C(C)C1[N+](=O)[O-] | 39.2
16 | O=C(O)CCCC1CCCCC1.[Ni] | -2.1
17 | CCN1C(=O)C(=Cc2ccc(-c3ccccc3)cc2)C(=O)N(CC)C1=S | 23.1
